Laboratory results: PubChem BioAssay (NCATS)
Records with an inconclusive call do not appear. Activity calls are given as the source filed them. Unless noted, the call rests on the fitted dose curve; in most records, active means well fitted curve in the direction sought with a large enough effect; inconclusive means small, poorly fitted or top-dose-only effect, or another doubt; inactive means no such curve, though single readings can be large; an effect the other way counts as inactive or inconclusive.

Assays:
[1] = Cell Viability - BJ (AID 421; calls by dose curve;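 further: potency means the concentration at half of the fitted maximal effect; cells exposed to compound for 40 hours at 37 °C before readout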); conditions: BJ fibroblast viability, qHTS
In short: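 Quantitative HTS: ATP depletion in BJ cells after 40 hr compound exposure in complete culture medium, detected with CellTiter-Glo; AC50 from standard Hill fits.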

[2] = Cell Viability - Jurkat (AID 426;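 active means dose-dependent loss of cell ATP signal giving a full or clear fitted curve, ranked by lower potency value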;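 further: potency means the concentration at half of the fitted maximal effect; cells exposed to compound for 40 hours at 37 °C before ATP read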); conditions: qHTS
In short: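 Luminescent ATP read-out (CellTiter-Glo, 20 min at room temperature) after 40 hr compound exposure at 37 °C of Jurkat E6-1 cells, 5000/well. Decreased ATP taken as cytotoxicity; AC50 from standard Hill equation.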

[3] = Cell Viability - Hek293 (AID 427;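 active means compounds whose dose-response curve shows a full or clear partial loss of cell viability, called from curve shape rather than a numeric limit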;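 further: potency means the concentration at half of the fitted maximal effect; cells exposed to compound for 40 hours at 37 °C before reading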); conditions: qHTS
In short: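 AC50 values derive from Hill-modelled concentration-response of ATP-based luminescence, normalized between DMSO-only and 100 uM tamoxifen controls. Cells were exposed in complete culture medium for 40 hr at 37 °C before detection.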

[4] = Cell Viability - HepG2 (AID 433; calls by dose curve;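 further: potency means the concentration at half of the fitted maximal effect; potency for ATP loss meaning cytotoxicity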); conditions: qHTS
In short: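 Cytotoxicity is scored as loss of intracellular ATP in HepG2 cells exposed to compounds for 40 h. Concentration-response curves, normalized to DMSO and 100 uM tamoxifen, give AC50 values.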

[5] = Cell Viability - SK-N-SH (AID 435; calls by dose curve; further: potency means the concentration at half of the fitted maximal effect); conditions: SK-N-SH neuroblastoma cell viability qHTS
In short: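 Cells seeded at 1500 per well and incubated 5 hr at 37 °C. Compound added, then 40 hr at 37 °C. CellTiter-Glo added, 20 min at room temperature, luminescence read.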

[6] = Cell Viability - N2a (AID 540); conditions: N2a mouse neuroblastoma cell viability; activity change, negative = cytotoxicity: at 92.2 µM (top of the series);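 further: plate controls were DMSO alone for no effect and tamoxifen control for full effect; nearly all actives have a fitted effect of over 45% in size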
In short: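 N2a mouse neuroblastoma, 1500 cells/well, 5 hr settle; compound 40 hr, 37 °C; CellTiter-Glo 20 min RT; luminescence; Hill-fit AC50.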

[7] = Cell Viability - NIH 3T3 (AID 541); conditions: NIH 3T3 cell viability, qHTS; activity change, negative = cytotoxicity: at 92.2 µM (top of the series);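 further: plate controls were DMSO alone for no effect and tamoxifen positive control for full effect; nearly all actives have a fitted effect of over 25% in size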
In short: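 qHTS format; 40 hr compound exposure, 37 °C; CellTiter-Glo luminescence (cellular ATP) read-out after 20 min at RT. Decrease in ATP = cytotoxicity; AC50 from standard Hill fit.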

[8] = Cell Viability - HUV-EC-C (AID 542); conditions: HUV-EC-C endothelial cell viability, qHTS; series mostly up to 92.2 µM; further: on the % scale 0 is the no-effect control and ±100 the full control effect; nearly all actives have a fitted effect of over 35% in size
In short: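 Luminescent ATP read-out (CellTiter-Glo, 20 min room temperature) after 40 hr compound treatment of HUV-EC-C cells at 37 °C. Concentration-response data fitted with the standard Hill equation to give AC50; tamoxifen and doxorubicin served as positive controls.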

[9] = Cell Viability - H-4-II-E (AID 543); conditions: H-4-II-E rat hepatoma viability; series mostly up to 92.2 µM; further: on the % scale 0 is the no-effect control and ±100 the full control effect; nearly all actives have a fitted effect of over 35% in size
In short: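 qHTS, rat hepatoma H-4-II-E, 1500 cells/well; 40 hr compound exposure, 37 °C; CellTiter-Glo ATP luminescence after 20 min RT; AC50 by standard Hill fit.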

[10] = Cell Viability - SH-SY5Y (AID 544); conditions: SH-SY5Y neuroblastoma cell viability; viability change, negative = cytotoxic: at 92.2 µM (top of the series); further: nearly all actives have a fitted effect of over 55% in size
In short: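 SH-SY5Y, 1500 cells/well, 5 hr pre-incubation 37 °C; cpd 40 hr 37 °C; CellTiter-Glo 20 min RT; luminescence (ATP) read. qHTS concentration-response, Hill fit → AC50. Tamoxifen, doxorubicin as positive controls.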

[11] = Cell Viability - Mesenchymal (AID 546); conditions: mesenchymal cells viability, qHTS; series mostly up to 91.7 µM;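 further: cells exposed to compound for 40 hours before reading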
In short: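 CellTiter-Glo luminescence (intracellular ATP, 20 min room temperature) after 40 hr compound exposure at 37 °C of 1000 glomerulus-derived human kidney mesenchymal cells/well; AC50 values obtained by fitting qHTS concentration-response data to the Hill equation.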

[12] = Cellular Toxicity (caspase-3) HepG2 (AID 654); conditions: HepG2 caspase-3 activation, luminescence; series mostly up to 92.2 µM;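 further: cells exposed to compound for 16 hours before reading; 0% = DMSO alone and 100% = caspase signal from 100 µM tamoxifen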
In short: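 Luminescent Caspase-Glo 3/7 readout after 16 hr compound exposure of human hepatocellular carcinoma HepG2 cells at 37 °C; qHTS concentration-response, normalized DMSO = 0%, 100 uM tamoxifen = 100%; AC50 by standard Hill equation.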

[13] = Cellular Toxicity (caspase-3) Jurkat (AID 655); conditions: Jurkat caspase-3 activation, luminescence; caspase-3 activation: at 92.2 µM (top of the series), DMSO = 0%, tamoxifen = 100%;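 further: cells exposed to compound for 16 h at 37 °C before reading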
In short: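 Caspase 3/7 activation is scored as increased luminescence in Jurkat cells cultured with compound for 16 hours in complete medium. AC50 values come from Hill fits of qHTS concentration-response data normalized to DMSO and 100 uM tamoxifen controls.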

[14] = Cellular Toxicity (caspase-3) HUV-EC-C (AID 656); conditions: HUV-EC-C cells, caspase-3 activation (apoptosis), vehicle = 0, 100 µM tamoxifen = 100%; series mostly up to 92.2 µM
In short: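 Read-out: luminescence proportional to caspase 3/7 activity, measured 20 min after adding Caspase-Glo 3/7 reagent. Cells (HUV-EC-C) had received compound for 16 hr at 37°C. Increases relative to DMSO and 100 uM tamoxifen gave concentration-response AC50 values.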

[15] = Cellular Toxicity (caspase-3) SHSY5Y (AID 657); conditions: SH-SY5Y caspase-3 activation, DMSO zero, 10 µM staurosporine = 100%; series mostly up to 91.7 µM;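 further: cells exposed to compound for 16 hours at 37 °C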
In short: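 Cells plated and incubated 5 h at 37 °C, dosed over a concentration range, incubated 16 h, then given Caspase-Glo 3/7 reagent for 1 h at room temperature before luminescence reading. Staurosporine (10 uM) defined full stimulation.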

[16] = Cellular Toxicity (caspase-3) BJ (AID 658); conditions: BJ fibroblasts, luminescence, normalized: DMSO 0%, staurosporine 100%; series mostly up to 91.7 µM
In short: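 Caspase-Glo 3/7 luminescence, read 1 hr after reagent at room temperature, in normal BJ fibroblasts exposed 16 hours at 37 °C. AC50 values from Hill-equation concentration-response, scaled between DMSO basal and 10 uM staurosporine as 100%.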

[17] = Cellular Toxicity (caspase-3) MRC-5 (AID 659); conditions: MRC-5 cells, luminescence, normalized: DMSO 0%, 10 µM staurosporine 100%; series mostly up to 91.7 µM
In short: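 Luminescent Caspase-Glo 3/7 read-out (1 h, room temperature) after a 16 h, 37 °C compound exposure of MRC-5 lung fibroblasts at 1500 cells/well. Concentration-response AC50 from Hill equation; 0% DMSO, 100% 10 uM staurosporine.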

[18] = target: Mitogen-activated protein kinase 10 (Mus musculus) (UniProt Q61831); assay: JNK3 AlphaScreen Assay (AID 530; active means well fitted curve in either direction with a large enough effect, not every such curve was filed as active;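 further: kinase came from lysate of stimulated human HepG2 cells; signal reports phosphorylation of biotinylated GST-cJun 1-79 at Ser73 with 10 µM ATP; on the % scale 0 is the no-effect control and ±100 the full control effect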); conditions: JNK3 lysate, c-Jun phosphorylation; series mostly up to 57.1 µM
In short: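 Kinase buffer: 20 mM Tris-HCl pH 7.6, 10 mM MgCl2, 1 mM DTT, 0.1 mM Na3VO4, 0.01% Tween-20; ATP 10 uM. Substrate biotin-GST-cJun(1-79), enzyme from activated HepG2 lysates. Detection by Ser73 phospho-antibody AlphaScreen.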

[19] = Cell Viability - Renal Proximal Tubule (AID 545); conditions: renal proximal tubule cells viability, primary cells of rat origin; series mostly up to 91.7 µM; further: nearly all actives have a fitted effect of over 40% in size
In short: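 Cytotoxicity is scored as a concentration-dependent drop in cellular ATP in primary rat renal proximal tubule cells exposed for 40 hr. AC50 derives from Hill modelling.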

[20] = Cell Viability - MRC5 (AID 434; calls by dose curve;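 further: potency means the concentration at half of the fitted maximal effect; cells exposed to compound for 40 hours at 37 °C; potency reflects cytotoxicity seen as loss of intracellular ATP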); conditions: MRC5 lung fibroblast viability, qHTS
In short: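 AC50 values come from Hill-equation fits of intracellular ATP loss, measured by CellTiter-Glo luminescence. Normal lung fibroblasts (MRC5) had 40 hr compound treatment at 37 C, normalized between DMSO and 100 uM tamoxifen.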

S=C([S-])NCCNC(=S)[S-].[Zn+2]
inactive: Potency [1] > 92 µM | Potency [2] > 92 µM | Potency [3] > 92 µM | Potency [4] > 92 µM | Potency [5] > 92 µM | activity change, negative = cytotoxicity [6] -5.49% | Potency [7] | Potency [8] | Potency [9] | Potency [10] | Potency [11] | Potency [12] | caspase-3 activation [13] 5.46% | outcome [14] | outcome [15] | outcome [16] | outcome [17]

CC(O)CC(C)O (stereo not drawn)
inactive: Potency [1] > 92 µM | Potency [2] > 92 µM | Potency [3] > 92 µM | Potency [4] > 92 µM | Potency [5] > 92 µM | outcome [18] | activity change, negative = cytotoxicity [6] -8.39% | Potency [7] | Potency [8] | Potency [9] | Potency [10] | Potency [19] | Potency [11] | Potency [12] | caspase-3 activation [13] 0.345% | outcome [14] | outcome [15] | outcome [16] | outcome [17]

CCCCC=O
inactive: Potency [1] > 92 µM | Potency [2] > 92 µM | Potency [3] > 92 µM | Potency [4] > 92 µM | Potency [5] > 92 µM | outcome [18] | Potency [8] | Potency [9] | Potency [10] | Potency [19] | Potency [11] | caspase-3 activation [13] -1.47% | outcome [14] | outcome [15] | outcome [16] | outcome [17]

Cc1cscn1
inactive: Potency [1] > 92 µM | Potency [2] > 92 µM | Potency [3] > 92 µM | Potency [4] > 92 µM | Potency [5] > 92 µM | outcome [18] | Potency [7] | Potency [8] | Potency [9] | Potency [10] | Potency [19] | Potency [11] | Potency [12] | caspase-3 activation [13] 2.2% | outcome [14] | outcome [15] | outcome [16] | outcome [17]

Cc1ccc(C)c([N+](=O)[O-])c1
inactive: Potency [1] > 92 µM | Potency [2] > 92 µM | Potency [3] > 92 µM | Potency [4] > 92 µM | Potency [20] > 92 µM | activity change, negative = cytotoxicity [6] 2.29% | Potency [7] | Potency [8] | Potency [9] | Potency [10] | Potency [19] | Potency [11] | caspase-3 activation [13] 1.04% | outcome [14] | outcome [15] | outcome [16] | outcome [17]

C=CCCCCCCC=C
inactive: Potency [1] > 92 µM | Potency [2] > 92 µM | Potency [3] > 92 µM | Potency [4] > 92 µM | outcome [18] | Potency [7] | Potency [8] | Potency [9] | Potency [10] | Potency [19] | Potency [11] | Potency [12] | outcome [14] | outcome [15] | outcome [16] | outcome [17]

CC(=C/C=C/C(C)=C/C=C/C=C(C)/C=C/C=C(C)/C=C/C(=O)O)/C=C/C(=O)O
inactive: Potency [1] > 92 µM | Potency [2] > 92 µM | Potency [3] > 92 µM | Potency [4] > 92 µM | Potency [5] > 92 µM | outcome [18] | activity change, negative = cytotoxicity [6] -0.984% | Potency [7] | Potency [8] | Potency [9] | Potency [10] | Potency [11] | Potency [12] | caspase-3 activation [13] -0.472% | outcome [14] | outcome [15] | outcome [16] | outcome [17]

CC1CCCO1 (stereo not drawn)
inactive: Potency [1] > 92 µM | Potency [2] > 92 µM | Potency [3] > 92 µM | Potency [4] > 92 µM | Potency [20] > 92 µM | outcome [18] | Potency [8] | Potency [9] | Potency [10] | Potency [19] | Potency [11] | Potency [12] | caspase-3 activation [13] 1.31% | outcome [14] | outcome [15] | outcome [16]

Nc1c(Cl)cc(Cl)cc1Cl
inactive: Potency [1] > 92 µM | Potency [2] > 92 µM | Potency [3] > 92 µM | Potency [4] > 92 µM | Potency [5] > 92 µM | outcome [18] | activity change, negative = cytotoxicity [6] -11.7% | Potency [7] | Potency [8] | Potency [9] | Potency [10] | Potency [19] | Potency [11] | outcome [14] | outcome [15] | outcome [16] | outcome [17]

OCCO
inactive: Potency [1] > 92 µM | Potency [2] > 92 µM | Potency [3] > 92 µM | Potency [4] > 92 µM | Potency [5] > 92 µM | outcome [18] | activity change, negative = cytotoxicity [6] -12.9% | Potency [7] | Potency [8] | Potency [9] | Potency [10] | Potency [11] | Potency [12] | caspase-3 activation [13] 1.1% | outcome [14] | outcome [15] | outcome [16] | outcome [17]

Cc1cc(C)cc(N)c1
inactive: Potency [1] > 92 µM | Potency [2] > 92 µM | Potency [3] > 92 µM | Potency [4] > 92 µM | outcome [18] | activity change, negative = cytotoxicity [6] 0.732% | Potency [7] | Potency [8] | Potency [9] | Potency [10] | Potency [19] | Potency [11] | Potency [12] | caspase-3 activation [13] 0.537% | outcome [14] | outcome [15] | outcome [16] | outcome [17]

CC(C)c1ccccc1
inactive: Potency [1] > 92 µM | Potency [2] > 92 µM | Potency [3] > 92 µM | Potency [4] > 92 µM | Potency [20] > 92 µM | activity change, negative = cytotoxicity [6] -8.99% | Potency [7] | Potency [8] | Potency [9] | Potency [11] | Potency [12] | caspase-3 activation [13] -0.787% | outcome [14] | outcome [15] | outcome [16] | outcome [17]

CCCCCNCCCCC
inactive: Potency [1] > 92 µM | Potency [2] > 92 µM | Potency [3] > 92 µM | Potency [4] > 92 µM | Potency [5] > 92 µM | outcome [18] | activity change, negative = cytotoxicity [6] 0.97% | Potency [7] | Potency [9] | Potency [10] | Potency [19] | Potency [11] | caspase-3 activation [13] -1.44% | outcome [14] | outcome [15] | outcome [16] | outcome [17]
